Screening data (PubChem)
IEC-6 tox: kills IEC-6 intestinal cells in KLF5 counter-screen | IEC-6 cytotoxicity, luminescence viability | inhibition, % at 5 µM | 0.78% of 290,000 active; in the data active = inhibition above about 22%;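 also: 0% = plate median of test compound wells and 100% = cytotoxic reference compound wells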
KLF5 inhibitor: kruppel-like factor 5 inhibition; DLD-1 KLF5 promoter-luciferase reporter, luminescence; inhibition, % at 5 µM; 0.23% of 290,000 active;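 active = inhibition above a per-plate limit of that plate's mean compound inhibition plus 3 SD, cut at about 60% in these data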;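 also: 0% = DMSO wells and 100% = LY294002 at 200 µM; higher means less KLF5 promoter-driven luciferase light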
SKKanGAS inh: SKKanGAS growth inhibition; inhibition, % at 7.5 µM; 1.3% of 300,000 active; S. pyogenes SKKanGAS, kanamycin growth, BacTiter-Glo, 6 h;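 active = mean replicate score, as percent of positive control median, at least 50; inconclusive = mean below 50 but one replicate at or above 50; inactive = mean and every replicate below 50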;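 also: strain carries kanamycin resistance gene driven by streptokinase promoter and grows in 40 µg/ml kanamycin; loss of luminescence reflects streptokinase promoter inhibition or plain growth inhibition; 0% = median of DMSO wells and 100% = positive control at its reference dose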
CSC inhib: cancer stem cell inhibition. cancer stem cell-like cells viability, luminescence. inhibition, % at 7.5 µM. 1.1% of 300,000 active; in the data active = inhibition above about 75%; inconclusive = no clear call, values can overlap the other calls; tested in HMLE shEcad cells
aSyn UTR inh: 5' untranslated region of α-synuclein, MLPCN primary screen; alpha-synuclein 5'UTR reporter, inhibitor activity; inhibition, % (tested at 7.5 µM); AID 1813; 0.82% of 300,000 active; in the data active = inhibition above about 60%; inconclusive = no clear call, values can overlap the other calls;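 also: H4 neuroglioblastoma cells stably carrying SNCA 5'UTR luciferase fusion; 0% = DMSO wells and 100% = positive control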
Starred values were filed as active, the others as inactive; ? = inconclusive; / = no result given. This is a sample that favours compounds with a hit; in the whole collection about 3% have one here.

SMILES	IEC-6 tox	KLF5 inhibitor	SKKanGAS inh	CSC inhib	aSyn UTR inh
COc1ccccc1/C=C(/C(=O)OCC(=O)Nc1cc(C)ccc1C)c1ccccc1	2	-24	55*	21	8
COc1ccc(/C=N/NC(=O)Cc2csc(Nc3cccc(C(F)(F)F)c3)n2)cc1C	-2	6	77*	34	-1
Cn1c2ccccc2c2cc(/C=N/NC(=O)c3cc(O)cc(O)c3)ccc21	-14	-25	18	-4	2
Cc1cc(=O)[nH]c2ccccc12	-2	-36	-2	-4	7
N#Cc1c(-c2ccccc2)nc(SCC(=O)N2c3ccccc3Sc3ccccc32)[nH]c1=O	-2	-8	73*	54	-13
Cn1cccc1C(=O)NC(=O)COC(=O)c1ccc(S(C)(=O)=O)c([N+](=O)[O-])c1	/	/	/	53	/
COc1ccc(-c2cc(C(=O)NNC(=S)NC(=O)c3c(-c4ccccc4)noc3C)[nH]n2)cc1	-6	-9	93*	23	16
Cc1[nH]c2ccccc2c1/C=N/NC(=O)C1CC1(c1ccccc1)c1ccccc1 (stereo not given)	-1	-7	55*	116*	-7
CCOC(=O)c1c(NC(=O)Nc2ccc(Cl)cc2)sc(C)c1C	3	-15	1	-11	-16
O=c1cc(/N=C/c2coc3c(ccc4ccccc43)c2=O)[nH]c(=S)[nH]1	6	-5	87*	3	-5
COc1ccc(F)cc1S(=O)(=O)NCc1cc(=O)n(C)c(=O)n1C	1	-36	-3	4	4
COc1ccc(NC(=O)/C(C#N)=C/c2ccc(OCCN3CCOCC3)c(OC)c2)c(OC)c1	-8	-14	15	-10	7
COc1ccccc1-c1cc2nc(C)c(CCC(=O)NCc3ccc(F)cc3)c(C)n2n1	2	-42	8	3	20
O=C(O)c1cccc(NC2=C(Cl)C(=O)c3ccccc3C2=O)c1	-1	-64	-2	/	-191
Cc1cc(C(=O)Nc2cccc(C(=O)O)c2)oc1C	-12	-2	5	8	87*
Cc1cccc(NC(=O)c2cc(=O)[nH]c3ccccc23)c1	0	-2	2	-8	25
Cc1ccc2c(C)ccc(O)c2n1	1	-28	17	14	9
O=C1c2c(Br)c(Br)c(Br)c(Br)c2C(=O)N1c1ccccn1	0	-13	-5	84*	-112
COc1ccc(N=N/C(=C\O)C(=O)c2cccs2)cc1	2	16	2	88*	-13
Cc1ccc(C)c(-c2csc(N)c2C(=O)OC(C)C)c1	-7	-33	53*	?	11
CCCOC(=O)c1ccc(Oc2cn[nH]c2-c2ccc(O)cc2O)cc1	-1	1	76*	17	-6
CCCCCCSc1ccc([C@@H]2[C@H]3C(=O)N(CC)C(=O)[C@H]3[C@]3(C(=O)OC)CCCN23)cc1	/	/	/	-10	/
COc1ccc(NC(=S)N2CCN(S(=O)(=O)c3ccc(OC)cc3)CC2)cc1	-1	-28	/	-11	/
O=c1cccc2n1Cc1cc3ccccc3nc1-2	6	-66	-1	-11	-152
Cc1csc(NC(=O)c2cn3ccccc3n2)n1	10	50	23	28	82*
SMILES	IEC-6 tox	KLF5 inhibitor	SKKanGAS inh	CSC inhib	aSyn UTR inh
CN=C1S/C(=C\c2ccc(N3CCOCC3)c(F)c2)C(=O)N1C	-2	-52	61*	6	-76
O=C1N=C2N(CCN3CCCCC3)c3ccccc3N2/C1=C\c1ccc([N+](=O)[O-])o1	-5	-18	/	/	/
Cn1c(=O)c2c(ncn2CC(=O)N/N=C/c2ccc(Br)s2)n(C)c1=O	3	-2	-15	/	6
Cc1cc(C)c(NC(=O)CC(=O)c2ccccc2)c(Cl)c1	1	-67	1	8	-93
Cc1ccc(NC2=C(Cl)C(=O)OC2OC(C)C)c(C)c1 (stereo not given)	2	-22	-11	-6	69*
Cc1cc(NC(=O)CN2C(=O)c3ccccc3C2=O)no1	4	4	50*	1	12
COc1ccc2nc(Nc3nc(C)c(C(C)=O)s3)sc2c1	-14	-171	56*	18	-186
Cc1cc(/C=N/n2c(COc3ccccc3C)nc3ccccc3c2=O)c(O)c([N+](=O)[O-])c1	8	-20	52*	62	5
COc1ccc(-n2c(Cc3cccn3C)nnc2SCC(=O)Nc2cccc(Cl)c2)cc1	0	-4	10	117*	19
CCOc1ccc(-c2csc3nc[nH]c(=O)c23)cc1	6	-44	3	13	-154
Cc1cc(/C=C2\SC(=S)NC2=O)c(C)n1-c1cccc(O)c1	-7	-82	82*	1	-111
COc1ccccc1NC(=O)CN(c1ccccc1)S(=O)(=O)c1ccccc1	-3	-2	-1	-6	9
O=C(Nc1nc2ccccc2n1CCOc1ccccc1)c1ccco1	9	-17	77*	/	58
COc1cc(C)nc(NC(=S)N(C)C(=O)c2ccccc2)n1	3	-4	-12	12	-6
O=C(NC(=O)c1ccc(Cl)cc1)OC1CCCCC1	-1	-12	-2	-18	-91
Cn1c(-c2ccccc2)cc2c3no[n+]([O-])c3ccc21	-2	-57	35	108*	-69
COc1ccc(/C=N/NC(=O)c2cccc(O)c2)cc1Cn1nc(C)c([N+](=O)[O-])c1C	3	-17	-10	35	9
COc1ccccc1C(CC(=O)Nc1ccc(Cl)cc1)c1ccc(OC(C)C)cc1 (stereo not given)	3	4	28	-1	9
O=C(CN1C(=O)c2ccccc2C1=O)OCC(=O)c1ccccc1	/	/	-12	6	7
Cc1sc2nc(-c3ccncc3)[nH]c(=O)c2c1-c1ccccc1	1	20	4	8	2
c1ccn2cc(-c3ccc4c(c3)OCCO4)nc2c1	11	-23	8	24	98*
CCn1c(SCC(=O)N2c3ccccc3CCc3ccccc32)nc2c1c(=O)n(C)c(=O)n2C	0	-25	-1	12	37
O=C(NCc1nc2ccccc2[nH]1)C1=C[C@H](c2coc3ccccc3c2=O)C[C@H](OCc2ccc(CO)cc2)O1	/	/	15	-17	20
O=C(c1ccc(Cl)c(Cl)c1)N1CCC(=O)N(C(COCc2ccc(Cl)cc2)Cc2ccccc2)CC1 (stereo not given)	1	-11	51*	43	16
Cc1ccc(S(=O)(=O)Nc2ccc(Br)cc2C(NCC(=O)O)c2ccccc2)cc1 (stereo not given)	4	31	20	-4	30
N#CC1=C(c2ccccc2)/C(=C/c2ccccc2)OC1=O	0	-2	57*	-6	20
Nc1nc(Nc2ccccc2)nc(NCc2ccccc2)c1[N+](=O)[O-]	9	9	28	57	84*
CCc1cccc2c(C(=O)CN3C(=O)NC(C)(c4cccc5ccccc45)C3=O)c[nH]c12 (stereo not given)	10	-10	36	104*	-28
O=C(Nc1ccccc1F)Nc1cc(S(=O)(=O)N2CCOCC2)ccc1N1CCCC1	7	-13	-4	-11	-43
CCC1(c2ccc(F)cc2)NC(=O)N(CC(=O)Nc2ccc(S(N)(=O)=O)cc2)C1=O (stereo not given)	-7	-8	-13	-11	-10
